Laboratory results: PubChem BioAssay AID1159580 (chemical genetic matrix, 2015)
Values joined by “and” are separate entries in the source; they are usually repeats but may differ in a detail not shown here. Identical values can stand only once. Out of some 5,500 compounds screened, about 2,000 (36%) were called active. Roughly 18% stayed inconclusive and do not appear here. This is one part of the list. A number with no mark means an inactive call. No stated cut-off is given here; in the data, active means normalized growth mostly below about 0.91 (no sharp cut-off); inconclusive means no clear call, values can overlap the other calls; inactive means mostly above about 0.92.

Assay: chemical genetic growth profiling, strain panel (AID 1159580);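 further: tested at 20 µM; growth read once vehicle control cultures reached saturation at 30 °C; 1 = growth at the plate median or of vehicle wells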
Details: growth OD
[1] = S. cerevisiae deletion strains, locus YDL101C, strain DUN1, stronger effect = lower value
[2] = S. cerevisiae deletion strains, locus YHR030C, strain SLT2, stronger effect = lower value

Cc1nc(-c2ccccn2)[nH]c(=O)c1Cc1c(Cl)cccc1Cl
normalized growth (S. cerevisiae deletion strains, locus YAR019C, strain CDC15, stronger effect = lower value): 0.967
normalized growth (S. cerevisiae deletion strains, locus YBL105C, strain PKC1, stronger effect = lower value): 0.962
normalized growth (S. cerevisiae deletion strains, locus YBR135W, strain CKS1, stronger effect = lower value): 0.956
normalized growth (S. cerevisiae deletion strains, locus YBR136W, strain MEC1, stronger effect = lower value): 0.954
normalized growth (S. cerevisiae deletion strains, locus YBR160W, strain CDC28, stronger effect = lower value): 0.963
normalized growth (S. cerevisiae deletion strains, locus YDL017W, strain CDC7, stronger effect = lower value): 0.961
normalized growth (S. cerevisiae deletion strains, locus YDL028C, strain MPS1, stronger effect = lower value): 0.95
normalized growth [1]: 0.965
normalized growth (S. cerevisiae deletion strains, locus YDL108W, strain KIN28, stronger effect = lower value): 0.954
normalized growth (S. cerevisiae deletion strains, locus YDL132W, strain cdc53, stronger effect = lower value): 0.941
normalized growth (S. cerevisiae deletion strains, locus YDL214C, strain PRR2, stronger effect = lower value): 0.861
normalized growth (S. cerevisiae deletion strains, locus YDR052C, strain DBF4, stronger effect = lower value): 0.96
normalized growth (S. cerevisiae deletion strains, locus YDR054C, strain cdc34, stronger effect = lower value): 0.928
normalized growth (S. cerevisiae deletion strains, locus YDR226W, strain ADK1, stronger effect = lower value): 0.959
normalized growth (S. cerevisiae deletion strains, locus YDR477W, strain SNF1, stronger effect = lower value): 0.871
normalized growth (S. cerevisiae deletion strains, locus YER123W, strain YCK3, stronger effect = lower value): 0.726
normalized growth (S. cerevisiae deletion strains, locus YER133W, strain GLC7, stronger effect = lower value): 0.872
normalized growth (S. cerevisiae deletion strains, locus YFL009W, strain cdc4, stronger effect = lower value): 0.965
normalized growth (S. cerevisiae deletion strains, locus YFL029C, strain CAK1, stronger effect = lower value): 0.957
normalized growth (S. cerevisiae deletion strains, locus YFR003C, strain YPI1, stronger effect = lower value): 0.959
normalized growth (S. cerevisiae deletion strains, locus YFR019W, strain FAB1, stronger effect = lower value): 0.906
normalized growth (S. cerevisiae deletion strains, locus YFR028C, strain CDC14, stronger effect = lower value): 0.972
normalized growth (S. cerevisiae deletion strains, locus YGR040W, strain KSS1, stronger effect = lower value): 0.859
normalized growth (S. cerevisiae deletion strains, locus YGR052W, strain FMP48, stronger effect = lower value): 0.871
normalized growth (S. cerevisiae deletion strains, locus YGR092W, strain DBF2, stronger effect = lower value): 0.762
normalized growth [2]: 0.985
normalized growth (S. cerevisiae deletion strains, locus YHR079C, strain IRE1, stronger effect = lower value): 0.842
normalized growth (S. cerevisiae deletion strains, locus YHR082C, strain KSP1, stronger effect = lower value): 0.893
normalized growth (S. cerevisiae deletion strains, locus YHR205W, strain SCH9, stronger effect = lower value): 0.939
normalized growth (S. cerevisiae deletion strains, locus YIL147C, strain SLN1, stronger effect = lower value): 0.946
normalized growth (S. cerevisiae deletion strains, locus YJL095W, strain BCK1, stronger effect = lower value): 0.892
normalized growth (S. cerevisiae deletion strains, locus YJL128C, strain PBS2, stronger effect = lower value): 0.928
normalized growth (S. cerevisiae deletion strains, locus YJL157C, strain FAR1, stronger effect = lower value): 0.823
normalized growth (S. cerevisiae deletion strains, locus YJR016C, strain ILV3, stronger effect = lower value): 0.952
normalized growth (S. cerevisiae deletion strains, locus YJR066W, strain TOR1 (second series), stronger effect = lower value): 0.769
normalized growth (S. cerevisiae deletion strains, locus YJR066W, strain TOR1, stronger effect = lower value): 0.864
normalized growth (S. cerevisiae deletion strains, locus YKL048C, strain ELM1, stronger effect = lower value): 0.941
normalized growth (S. cerevisiae deletion strains, locus YKL067W, strain YNK1, stronger effect = lower value): 0.881
normalized growth (S. cerevisiae deletion strains, locus YKL101W, strain HSL1, stronger effect = lower value): 0.853
normalized growth (S. cerevisiae deletion strains, locus YKL193C, strain SDS22, stronger effect = lower value): 0.951
normalized growth (S. cerevisiae deletion strains, locus YKL203C, strain TOR2, stronger effect = lower value): 0.899
normalized growth (S. cerevisiae deletion strains, locus YLR113W, strain HOG1, stronger effect = lower value): 0.837 (active)
normalized growth (S. cerevisiae deletion strains, locus YLR133W, strain CKI1, stronger effect = lower value): 0.889
normalized growth (S. cerevisiae deletion strains, locus YLR403W, strain SFP1, stronger effect = lower value): 0.858
normalized growth (S. cerevisiae deletion strains, locus YML070W, strain DAK1, stronger effect = lower value): 0.84
normalized growth (S. cerevisiae deletion strains, locus YMR001C, strain CDC5, stronger effect = lower value): 0.956
normalized growth (S. cerevisiae deletion strains, locus YMR205C, strain PFK2 (second series), stronger effect = lower value): 0.876
normalized growth (S. cerevisiae deletion strains, locus YMR277W, strain FCP1, stronger effect = lower value): 0.952
normalized growth (S. cerevisiae deletion strains, locus YNL006W, strain LST8, stronger effect = lower value): 0.952
normalized growth (S. cerevisiae deletion strains, locus YNL020C, strain ARK1, stronger effect = lower value): 0.845
normalized growth (S. cerevisiae deletion strains, locus YNL161W, strain CBK1, stronger effect = lower value): 0.958
normalized growth (S. cerevisiae deletion strains, locus YNL183C, strain NPR1, stronger effect = lower value): 0.9
normalized growth (S. cerevisiae deletion strains, locus YNL207W, strain RIO2, stronger effect = lower value): 0.951
normalized growth (S. cerevisiae deletion strains, locus YNL222W, strain SSU72, stronger effect = lower value): 0.956
normalized growth (S. cerevisiae deletion strains, locus YNL307C, strain MCK1 (second series), stronger effect = lower value): 0.843
normalized growth (S. cerevisiae deletion strains, locus YOL078W, strain AVO1, stronger effect = lower value): 0.964
normalized growth (S. cerevisiae deletion strains, locus YOL136C, strain PFK27, stronger effect = lower value): 0.866
normalized growth (S. cerevisiae deletion strains, locus YOR061W, strain CKA2, stronger effect = lower value): 0.827
normalized growth (S. cerevisiae deletion strains, locus YOR119C, strain RIO1, stronger effect = lower value): 0.887
normalized growth (S. cerevisiae deletion strains, locus YOR231W, strain MKK1, stronger effect = lower value): 0.86
normalized growth (S. cerevisiae deletion strains, locus YOR329C, strain SCD5, stronger effect = lower value): 0.958
normalized growth (S. cerevisiae deletion strains, locus YPL031C, strain PHO85, stronger effect = lower value): 0.869
normalized growth (S. cerevisiae deletion strains, locus YPL153C, strain RAD53, stronger effect = lower value): 0.805
normalized growth (S. cerevisiae deletion strains, locus YPL204W, strain HRR25, stronger effect = lower value): 0.84
normalized growth (S. cerevisiae deletion strains, locus YPL209C, strain IPL1, stronger effect = lower value): 0.956
normalized growth (S. cerevisiae deletion strains, locus YPL256C, strain CLN2, stronger effect = lower value): 0.94
normalized growth (S. cerevisiae deletion strains, locus YPR025C, strain CCL1, stronger effect = lower value): 0.964
normalized growth (S. cerevisiae deletion strains, locus YPR106W, strain ISR1, stronger effect = lower value): 0.985
normalized growth (S. cerevisiae deletion strains, locus YPR111W, strain DBF20, stronger effect = lower value): 0.973
normalized growth (S. cerevisiae deletion strains, strain NNK1, stronger effect = lower value): 0.96
normalized growth (S. cerevisiae deletion strains, strain TSCII, stronger effect = lower value): 0.949

Cc1cc(=O)[nH]c(-c2ccccn2)n1
normalized growth (S. cerevisiae deletion strains, locus YAL013W, strain DEP1, stronger effect = lower value): 1.01 and 0.994
normalized growth (S. cerevisiae deletion strains, locus YBR229C, strain ROT2, stronger effect = lower value): 1.01
normalized growth (S. cerevisiae deletion strains, locus YCL061C, strain MRC1, stronger effect = lower value): 1 and 0.995
normalized growth [1]: 0.994
normalized growth (S. cerevisiae deletion strains, locus YDL134C, strain PPH21, stronger effect = lower value): 1.02
normalized growth (S. cerevisiae deletion strains, locus YDR150W, strain NUM1, stronger effect = lower value): 0.912 and 1.02
normalized growth (S. cerevisiae deletion strains, locus YEL061C, strain CIN8, stronger effect = lower value): 0.993 and 1.01
normalized growth (S. cerevisiae deletion strains, locus YGR078C, strain PAC10, stronger effect = lower value): 1 and 1.01
normalized growth (S. cerevisiae deletion strains, locus YGR229C, strain SMI1, stronger effect = lower value): 1.02
normalized growth [2]: 1.02 and 1.03
normalized growth (S. cerevisiae deletion strains, locus YHR087W, strain rtc3, stronger effect = lower value): 1.01
normalized growth (S. cerevisiae deletion strains, locus YJR043C, strain POL32, stronger effect = lower value): 1.01
normalized growth (S. cerevisiae deletion strains, locus YJR075W, strain HOC1, stronger effect = lower value): 1.04 and 1.01
normalized growth (S. cerevisiae deletion strains, locus YLR039C, strain RIC1, stronger effect = lower value): 0.993 and 1.05
normalized growth (S. cerevisiae deletion strains, locus YLR058C, strain SHM2 (second series), stronger effect = lower value): 1.01 and 1.02
normalized growth (S. cerevisiae deletion strains, locus YLR085C, strain ARP6, stronger effect = lower value): 0.91 and 1.03
normalized growth (S. cerevisiae deletion strains, locus YLR262C, strain YPT6, stronger effect = lower value): 0.993 and 1.02
normalized growth (S. cerevisiae deletion strains, locus YML094W, strain GIM5, stronger effect = lower value): 0.965 and 1.01
normalized growth (S. cerevisiae deletion strains, locus YMR219W, strain ESC1, stronger effect = lower value): 1.01
normalized growth (S. cerevisiae deletion strains, locus YMR263W, strain SAP30, stronger effect = lower value): 0.943 and 0.992
normalized growth (S. cerevisiae deletion strains, locus YMR307W, strain GAS1, stronger effect = lower value): 1.07
normalized growth (S. cerevisiae deletion strains, locus YNL153C, strain GIM3, stronger effect = lower value): 1 and 0.995
normalized growth (S. cerevisiae deletion strains, locus YNL298W, strain CLA4 (second series), stronger effect = lower value): 0.986 and 1.02
normalized growth (S. cerevisiae deletion strains, locus YNL322C, strain KRE1, stronger effect = lower value): 1.01 and 1
normalized growth (S. cerevisiae deletion strains, locus YNR030W, strain Alg12, stronger effect = lower value): 1.02
normalized growth (S. cerevisiae deletion strains, locus YOL006C, strain TOP1, stronger effect = lower value): 1.09
normalized growth (S. cerevisiae deletion strains, locus YPL055C, strain LGE1, stronger effect = lower value): 0.936 and 1
normalized growth (S. cerevisiae deletion strains, locus YPL241C, strain CIN2, stronger effect = lower value): 1.03
normalized growth (S. cerevisiae deletion strains, locus YPR135W, strain CTF4, stronger effect = lower value): 0.997 and 1.01
normalized growth (S. cerevisiae strains, strain wild type, stronger effect = lower value): 1.01
